Each structure is given as a SMILES string. Active and inactive are the calls of the source.

Sequence of NADPH oxidase 2 (Homo sapiens) (P04839 whole entry, looked up): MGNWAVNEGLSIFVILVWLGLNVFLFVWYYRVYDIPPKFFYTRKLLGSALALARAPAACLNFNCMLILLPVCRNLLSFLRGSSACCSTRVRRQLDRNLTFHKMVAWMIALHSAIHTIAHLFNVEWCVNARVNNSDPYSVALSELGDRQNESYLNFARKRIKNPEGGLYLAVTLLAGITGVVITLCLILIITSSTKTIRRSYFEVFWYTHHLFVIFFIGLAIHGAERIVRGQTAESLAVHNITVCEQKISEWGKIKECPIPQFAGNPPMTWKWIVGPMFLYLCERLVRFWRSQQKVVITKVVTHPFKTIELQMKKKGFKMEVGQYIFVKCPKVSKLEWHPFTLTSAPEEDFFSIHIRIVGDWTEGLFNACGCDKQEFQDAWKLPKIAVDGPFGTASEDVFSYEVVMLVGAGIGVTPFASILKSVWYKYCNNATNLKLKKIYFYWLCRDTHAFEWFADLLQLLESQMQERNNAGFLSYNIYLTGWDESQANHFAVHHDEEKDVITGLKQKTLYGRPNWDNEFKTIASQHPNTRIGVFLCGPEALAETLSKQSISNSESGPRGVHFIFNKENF

Test system in one assay: not listed separately
The assay can be described thus: S6 kinase pathway phospho-S6 level changes – cell-based, A549, cytoblot, luminescence, serum-stimulated, primary screen (AID 1158).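 Also: serum-stimulated A549 lung adenocarcinoma cells; signal is phosphorylated S6 detected by cytoblot immunostaining with HRP secondary.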 Conditions: 5 h, higher = more signal.
Molecule `CCOC(=O)C1=CC[C@@H](c2ccccc2)N(S(=O)(=O)c2ccc(C)cc2)C1` came in with a z-score of -0.506. On to `CCN(CC)c1ccc(N2CC=CC34O[C@@H]5/C=C\CCC(C)OC(=O)C5[C@H]3C(=O)N(CCO)[C@@H]4C2=O)cc1` (some centres undefined), for which the z-score was -0.369. Same read-out and setting: to `C=CCOC(=O)[C@H]1[C@@H]2C(=O)O[C@@H](c3ccccc3)[C@@H](c3ccccc3)N2[C@@H](c2ccc(OCCOC(=O)[C@H]3C[C@H]4C(=O)N[C@@H](CCCC[N+](C)(C)C)C(=O)N4[C@H]3c3cccc(OCCO)c3)cc2)[C@]12C(=O)Nc1ccc(I)cc12` belongs 0.4. On the same count and under the same terms, as for `O=C1C[C@@](C(=O)NCC(F)(F)F)(c2ccc([N+](=O)[O-])cc2)[C@@H](c2ccc(CO)cc2)N1C1CCCCC1`, the figure is -0.429.

Another assay concerns the target NADPH oxidase 2 (Homo sapiens) (UniProt P04839). The assay can be described thus: compounds shifting NOX2 Amplex Red fluorescence – cell-based, HEK293-NOX2, PMA-stimulated, NOX inhibitor project, primary screen (AID 1159). Also: test concentration not given here. The conditions noted are these: 45 min, higher = more signal, called active from +8 up or from −8 down.
In the case of `COC(=O)C1(Cc2ccccc2)C=C2C(=C(C(C)C)C(=O)C2C)CN1` (centres undefined), the z-score was -0.862 (inactive). On the same count and under the same terms, to `Cc1c(NC(=O)/C(C#N)=C/C=C/c2ccccc2[N+](=O)[O-])c(=O)n(-c2ccccc2)n1C` belongs -0.235 (inactive); to `[N-]=[N+]=NCc1ccccc1C[C@@]1(C(=O)NCCN2CCOCC2)N=C(c2ccc(OCCCO)cc2)O[C@@H]1c1ccccc1N=[N+]=[N-]`, -3.58 (inactive). The same measure, in the same setting: as for `C[n+]1ccc(CCCO)cc1`, the figure is 0.176 (inactive); as for `CN1C(=O)C2C=CC(C(O)c3c(F)cccc3Cl)N(Nc3ccccc3)C2C1=O` (centres undefined), -2.08 (inactive). Still for that read-out and setting: to `C=C[C@@H](C)[C@H](OC(=O)Nc1ccc(SC)cc1)c1ccc(OCCO)cc1` belongs -0.329 (inactive); to `CC(C)C(O)C1C=CC2C(=O)N(C)C(=O)C2N1N(c1ccccc1)c1ccccc1` (centres undefined), -0.71 (inactive). Regarding `O=C1c2ccccc2[C@](Cc2ccccc2I)(C(=O)NCc2ccccc2)[C@H](c2ccc(CO)cc2)N1C1CCCCC1`, the z-score is 1.65 (inactive). With `CC(=O)n1cc(C(O)C2C=CC3C(=O)N(Cc4ccccc4)C(=O)C3N2n2cnnc2)c2ccccc21` (centres undefined), the z-score was -0.0716 (inactive). Same read-out and setting: to `COc1cc2c(cc1OC)CN(C(=O)[C@H]1[C@@H]3C(=O)O[C@@H](c4ccccc4)[C@@H](c4ccccc4)N3[C@@H](c3ccc(OCCO)cc3)[C@]13C(=O)Nc1ccc(C#CC4(O)CCCCCC4)cc13)CC2` belongs 1.32 (inactive); to `O=c1cccc(-c2ccc(C(F)(F)F)cc2)o1`, 0.584 (inactive); to `COc1ccc(C(O)C2C=CC3C(=O)N(Cc4ccccc4)C(=O)C3N2n2cnnc2)c2ccccc12` (centres undefined), -2.98 (inactive). In the case of `CC(C)(C)OC(=O)CC[C@]1(C(=O)NCCN2CCOCC2)N=C(c2ccc(OCCCO)cc2)O[C@H]1c1ccccc1N=[N+]=[N-]`, the z-score is -2.46 (inactive). On the same count and under the same terms, to `C=CC[C@H](OC(=O)Nc1ccc(OC)cc1)c1ccc(O)c2ccccc12` belongs -6.04 (inactive); to `COC(=O)[C@@]1(Cc2ccc(OC)cc2)[C@H]2c3cc(C(=O)N4CCCC4)n(CCc4cc5ccccc5[nH]4)c3C[C@H]2CN1C(=O)c1ccccc1`, 0.00439 (inactive); to `COc1ccc(CCNC(=O)[C@@]2(Sc3ccc(C)cc3)CC(=O)N(Cc3cc(C(F)(F)F)cc(C(F)(F)F)c3)[C@@H]2c2ccc(CO)cc2I)cc1`, 1.15 (inactive). Same read-out and setting: to `COc1ccc(C(O)C2C=CC3C(=O)N(C)C(=O)C3N2N2CCCCC2)cc1` (centres undefined) belongs -0.378 (inactive). With `COc1ccc([Si](C)(C)[C@@H]2[C@@H](CC(=O)N3CCC[C@H]3CO)O[C@]3(C(=O)N(Cc4ccc(N5C(=O)c6cccc7cccc5c67)cc4)c4ccccc43)[C@H]2C)cc1`, the z-score is 3.1 (inactive).

As to `O=C1c2ccccc2[C@@]2(Cc3ccccc3N(C3CC3)C2=O)[C@H](c2ccc(CO)cc2)N1C1CCCCC1`, the z-score was 0.112 (inactive). Still for that read-out and setting: to `CCOC(=O)C1=CC[C@@H](c2cc(Cl)ccc2Cl)N(S(=O)(=O)c2ccc(C)cc2)[C@H]1c1ccc(OC)cc1` belongs 0.28 (inactive); to `CC=CC(O)C1C=CC2C(=O)N(C)C(=O)C2N1N1CCCCC1` (centres undefined), -0.605 (inactive). On the same count and under the same terms, as for `C=C(C(=O)CC[C@H](OC(C)=O)c1cccc(OCCO)c1)C(C)C`, the figure is -1.48 (inactive); as for `CC(C)C(=C=CC[C@H](O)c1ccc(OCCO)cc1)C[C@H](O)c1cc(Cl)cc(Cl)c1O`, 0.532 (inactive); as for `COc1ccc(C#Cc2ccc3c(c2)[C@]2(C(=O)N3)[C@H](C(=O)N3CCc4cc(OC)c(OC)cc4C3)[C@H]3C(=O)O[C@H](c4ccccc4)[C@H](c4ccccc4)N3[C@@H]2c2ccc(O)cc2)cc1`, 1.32 (inactive). Consider `CN1C(=O)[C@@]2(CCS(=O)(=O)c3ccccc3)N=C(c3ccc(OCCCO)cc3)O[C@H]2c2ccccc21`, for which the z-score is -2.59 (inactive). Still for that read-out and setting: to `CC[C@H]1C2=C3C(CC[C@H]4C(OCc5ccc(F)cc5C(F)(F)F)OC[C@](C)([C@@H]34)N(C(=O)OC(C)(C)C)C2)C2COC(=O)OCC21` (some centres undefined) belongs -0.582 (inactive); to `Cc1ccc(S[C@]2(C(=O)NCc3ccccc3)CC(=O)N(C(C)C)[C@@H]2c2ccc(CO)cc2I)cc1`, 2.05 (inactive). Turning to `Cc1ccc(C(C)CC(O)C2C=CC3C(=O)N(c4ccccc4)C(=O)C3N2Nc2ccc(C(C)C)cc2)o1` (centres undefined), the z-score was -0.831 (inactive). In the case of `COCCOC(=O)N1C(=O)[C@@]2(c3cc(C#Cc4ccc(OC)cc4)ccc31)[C@H](C(=O)NC[C@H](O)c1ccccc1)[C@H]1C(=O)O[C@H](c3ccccc3)[C@H](c3ccccc3)N1[C@@H]2c1ccc(O)cc1`, the z-score is 1.04 (inactive). Turning to `COCCOC(=O)N1C(=O)[C@@]2(c3cc(C#CC4(O)CCCCCC4)ccc31)[C@H](C(N)=O)[C@H]1C(=O)O[C@H](c3ccccc3)[C@H](c3ccccc3)N1[C@@H]2c1ccc(O)cc1`, the z-score is 0.649 (inactive). Turning to `CC1CC/C=C\[C@H]2OC34C=CCN(C(C)C)C(=O)[C@H]3N(CCCCCO)C(=O)[C@@H]4C2C(=O)O1` (some centres undefined), the z-score was 0.745 (inactive). Same read-out and setting: to `CCOC(=O)C1=CC[C@@H](c2ccccc2)N(S(=O)(=O)c2ccc(C)cc2)C1` belongs -0.0336 (inactive); to `CCN(CC)c1ccc(N2CC=CC34O[C@@H]5/C=C\CCC(C)OC(=O)C5[C@H]3C(=O)N(CCO)[C@@H]4C2=O)cc1` (some centres undefined), -0.361 (inactive); to `C=CCOC(=O)[C@H]1[C@@H]2C(=O)O[C@@H](c3ccccc3)[C@@H](c3ccccc3)N2[C@@H](c2ccc(OCCOC(=O)[C@H]3C[C@H]4C(=O)N[C@@H](CCCC[N+](C)(C)C)C(=O)N4[C@H]3c3cccc(OCCO)c3)cc2)[C@]12C(=O)Nc1ccc(I)cc12`, 0.822 (inactive). For the molecule `O=C1C[C@@](C(=O)NCC(F)(F)F)(c2ccc([N+](=O)[O-])cc2)[C@@H](c2ccc(CO)cc2)N1C1CCCCC1`, the z-score is 0.166 (inactive).

(Values after PubChem BioAssay.)
